SMN2 splice enh = SMN2 splice variant enhancement; HEK293 SMN2-luciferase splicing reporter, luminescence, 30-36 h; Potency, µM (top dose mostly 46.1 µM), for inactives: top-dose activity change, positive = activation, usual class: activators; actives 2.8% (n = 210,000); AID 1458; further: % of control where 0% means no effect; nearly all actives have a fitted effect of over 55% in size
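HEK293 cells carry an SMN2 minigene-luciferase reporter in which exon 7 inclusion puts luciferase in frame. Cells were seeded at 2000 cells/well, attached for 10-12 hours, then exposed to compounds for 30-36 hours at 37C before ONE-Glo luminescence.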
ELG1 genotox = induces genotoxicity in HEK293T cells with luciferase-tagged ELG1; Potency, µM (titrated, usually from 46 µM), inactives show at the top dose activity change, positive = activation, actives largely listed as activators; AID 504466; HEK293T ELG1-luciferase reporter, luminescence, 16 h; actives 1.3% (n = 330,000); further: % of control where 0% means no effect; nearly all actives have a fitted effect of over 60% in size
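Cells (2,000/well) expressing the ELG1-luciferase fusion are dosed by pin tool and kept 16 hr at 37 °C, 5% CO2. Signal comes from ONE-Glo luciferase reagent after 30 min at room temperature.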
Rab9 promoter act = Rab9 promoter activation | Potency, µM (series often up to 9.22 µM), inactives show at the highest dose activation, negative = inhibition, hits mostly activators | actives 2.8% (n = 320,000) | Huh7 Rab9 promoter-luciferase reporter, luminescence, 24 h | AID 485297; further: % of control where 0% means no effect; nearly all actives have a fitted effect of over 60% in size
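Quantitative HTS format; Huh7 Rab9-luciferase reporter cells (1500/well) receive compound 2 h post-plating, incubate 24 h at 37 °C, then get luciferase reagent for 10 min before luminescence reading.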
NPC1 promoter act = activates the NPC1 promoter | Huh7 NPC1 promoter luciferase reporter, 24 h | Potency, µM (series often up to 9.22 µM), for the others: at the top dose activation, most hits filed as activators | actives 2.4% (n = 320,000); further: % of control where 0% means no effect; nearly all actives have a fitted effect of over 60% in size
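Cells: Huh7 expressing luciferase under the NPC1 promoter, 1500/well. Seeded 2 h, compound added, incubated 24 h at 37 °C. Luciferase reagent, 10 min ambient, then luminescence.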
Luc counter = Kinase-Glo luciferase inhibition (counter-screen); Q27757; Potency, µM (doses to about 38.3 µM), without a hit: at the highest dose activity change, negative = inhibition, most hits filed as inhibitors; Kinase-Glo luciferase, ATP luminescence, 8 min; actives 0.28% (n = 200,000); further: on the % scale 0 is the no-effect control and ±100 the full control effect; nearly all actives have a fitted effect of over 60% in size
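Light output from Kinase-Glo luciferase with luciferin and 10 uM ATP in 50 mM imidazole pH 7.2, KCl, MgCl2, Tween 20, BSA; compound pin-delivered, 8-min ambient incubation, then luminescence read.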
FLuc modulator = counter-screen for miR-21 project: firefly luciferase inhibitors or activators; P08659; purified FLuc, Km substrates, luminescence inhibition; Potency, µM (series often up to 57.5 µM), for the others: at the highest dose activity change, negative = inhibition, usual class: inhibitors; actives 6.9% (n = 360,000);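 further: plate controls were vehicle for no effect and reference inhibitor for full effect; nearly all actives have a fitted effect of over 55% in size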
Target sequence (P08659 whole entry, looked up): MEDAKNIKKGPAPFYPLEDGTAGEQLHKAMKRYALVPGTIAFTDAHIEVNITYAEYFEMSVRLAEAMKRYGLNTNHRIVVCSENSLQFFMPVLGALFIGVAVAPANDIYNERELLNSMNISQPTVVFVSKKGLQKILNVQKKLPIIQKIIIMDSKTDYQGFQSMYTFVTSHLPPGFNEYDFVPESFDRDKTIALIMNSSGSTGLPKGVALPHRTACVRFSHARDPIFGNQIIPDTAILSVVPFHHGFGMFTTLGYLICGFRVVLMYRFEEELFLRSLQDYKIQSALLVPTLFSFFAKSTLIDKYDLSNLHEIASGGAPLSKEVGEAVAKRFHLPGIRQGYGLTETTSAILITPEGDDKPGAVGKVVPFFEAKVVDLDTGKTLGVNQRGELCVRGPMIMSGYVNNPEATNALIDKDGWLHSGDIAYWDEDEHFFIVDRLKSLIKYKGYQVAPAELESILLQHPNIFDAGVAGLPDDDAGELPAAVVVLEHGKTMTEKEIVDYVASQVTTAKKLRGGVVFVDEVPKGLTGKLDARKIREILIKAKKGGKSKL
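Biochemical qHTS of compounds, final roughly 60 µM downward over six points, against 10 nM purified firefly luciferase using Km concentrations of substrates (10 uM D-luciferin, 10 uM ATP) in Tris acetate pH 7.5 buffer; luminescence output.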
The depositor's hits bear a star; [ ] = remark or other dose. This is a sample that favours compounds with a hit; in the whole collection about 7.3% have one here. The call rests on the fitted dose curve; in most records, active means well fitted curve in the direction sought with a large enough effect; inconclusive means small, poorly fitted or top-dose-only effect, or another doubt; inactive means no such curve, though single readings can be large; an effect the other way counts as inactive or inconclusive. Potency means the concentration at half of the fitted maximal effect.

Results for Cc1cc(-c2ccc(N3CCOCC3)cc2)nc2ccccc12 ?
ELG1 genotox: inconclusive; Rab9 promoter act: inconclusive; NPC1 promoter act: inconclusive; FLuc modulator: 1.5µM*

How did O=C(Nc1ccncc1)c1ccccc1F do in these assays?
SMN2 splice enh: -9%; ELG1 genotox: -11%; Rab9 promoter act: -1%; NPC1 promoter act: -3%; Luc counter: 7%; FLuc modulator: -2%

How did O=C(NC(=S)Nc1ccccn1)c1ccc([N+](=O)[O-])cc1 do in these assays?
SMN2 splice enh: 2.8µM*; ELG1 genotox: inconclusive; Rab9 promoter act: 1µM*; NPC1 promoter act: 2µM*; Luc counter: 0%; FLuc modulator: 5.4µM*

How did O=C(Oc1cccnc1)c1ccccc1[N+](=O)[O-] do in these assays?
SMN2 splice enh: 30%; ELG1 genotox: 0%; Rab9 promoter act: -1%; NPC1 promoter act: 3%; Luc counter: 3%; FLuc modulator: -2%

What do the screens show for `COc1ccc(/C(N)=N/OC(=O)c2ccc([N+](=O)[O-])c(C)c2)cc1OC`?
SMN2 splice enh: -10%; ELG1 genotox: -4%; Rab9 promoter act: -2%; NPC1 promoter act: -3%; Luc counter: -4%; FLuc modulator: inconclusive

How did COc1ccc(OC)c(N=C2C(=O)Nc3ccccc32)c1 do in these assays?
SMN2 splice enh: inconclusive; ELG1 genotox: 3%; Rab9 promoter act: 8%; NPC1 promoter act: 7%; Luc counter: -1%; FLuc modulator: -17%

Results for CN(C)/C=N/c1ncn(-c2ncc(C(F)(F)F)cc2Cl)n1 ?
SMN2 splice enh: 11µM*; ELG1 genotox: inconclusive; Rab9 promoter act: 2.2µM*; NPC1 promoter act: 3.2µM*; Luc counter: inconclusive; FLuc modulator: inconclusive

Results for C=CCc1ccc(OCCCOc2ccc(C)c(C)c2)c(OC)c1 ?
SMN2 splice enh: -12%; ELG1 genotox: -2%; Rab9 promoter act: -4%; NPC1 promoter act: 0%; Luc counter: 8%; FLuc modulator: -8%

How did Cc1c(C(=O)NC2CCC(C)CC2)oc2ccccc12 (configuration not stated) do in these assays?
ELG1 genotox: inconclusive; Rab9 promoter act: 2.8µM*; NPC1 promoter act: 3.2µM*; FLuc modulator: 9.5µM*

What do the screens show for `CCc1ccc(C(=O)Nc2ccc3nn(-c4ccc(C)c(Cl)c4)nc3c2)cc1`?
SMN2 splice enh: 15%; FLuc modulator: -6%

Results for COc1ccc(C(=O)Nc2ccccc2C(=O)Nc2ccc(C(=O)O)cc2)cc1 ?
ELG1 genotox: inconclusive; Rab9 promoter act: inconclusive; NPC1 promoter act: inconclusive; FLuc modulator: 0.76µM*

How did Cc1ccc(S(=O)(=O)Nc2nc3ccccc3s2)cc1 do in these assays?
SMN2 splice enh: 17%; ELG1 genotox: 1%; Rab9 promoter act: 1%; NPC1 promoter act: 0%; Luc counter: -2%; FLuc modulator: 1%

How did CCOc1ccc(NC(=O)N2CCC(N3CCCCC3)CC2)cc1 do in these assays?
SMN2 splice enh: 8%; FLuc modulator: 5%

How did Cc1ccc(NC(=O)c2ccc3c(c2)NC(=O)CS3)nc1 do in these assays?
ELG1 genotox: 9.2µM*; Rab9 promoter act: inconclusive; NPC1 promoter act: inconclusive; FLuc modulator: inconclusive

Results for Cc1ccc(-c2nnc(COC(=O)c3cccs3)o2)cc1 ?
ELG1 genotox: inconclusive; Rab9 promoter act: 21%; NPC1 promoter act: inconclusive; FLuc modulator: 6.7µM*

Results for CCOc1ccc(-n2c(=O)c3c(C)c(C)sc3n(CC(=O)c3ccccc3)c2=O)cc1 ?
SMN2 splice enh: 0%; FLuc modulator: 0%

What do the screens show for `COCC(=O)n1nc(-c2ccccc2)nc1NCc1ccc(N(C)C)cc1`?
SMN2 splice enh: inconclusive; ELG1 genotox: inconclusive; Rab9 promoter act: inconclusive; NPC1 promoter act: inconclusive; Luc counter: 1%; FLuc modulator: 17µM*

How did COc1ccccc1Nc1nc(-c2ccccc2)c(CC(=O)O)s1 do in these assays?
SMN2 splice enh: 12%; FLuc modulator: 17µM*

High-throughput results deposited in PubChem by National Center for Advancing Translational Sciences (NCATS).
